# A selection: hits, their analogues and other compounds. The true share with any hit is near 4.7%.
# TRHR enhancer-1 – allosteric enhancers of human TRH receptor; 360,000 tested, 0.66% active; enhancement, % at 2 µM; TRHR cells, fluo-8 calcium fluorescence, EC20 TRH enhancement; P34981; in the data active = enhancement above about 30%; also: 0% is about no effect
# Target sequence (P34981 whole entry, looked up): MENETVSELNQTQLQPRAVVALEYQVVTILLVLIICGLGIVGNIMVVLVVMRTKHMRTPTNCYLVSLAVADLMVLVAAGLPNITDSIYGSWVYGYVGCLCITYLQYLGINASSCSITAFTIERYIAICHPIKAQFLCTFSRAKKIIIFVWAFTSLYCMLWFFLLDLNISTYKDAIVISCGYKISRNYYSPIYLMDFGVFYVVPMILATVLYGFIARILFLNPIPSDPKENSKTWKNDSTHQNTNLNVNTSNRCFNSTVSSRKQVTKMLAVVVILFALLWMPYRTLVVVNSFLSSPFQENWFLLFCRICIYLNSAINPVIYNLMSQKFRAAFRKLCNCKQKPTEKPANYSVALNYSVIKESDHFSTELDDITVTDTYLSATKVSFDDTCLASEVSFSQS
#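 TRHR-expressing cells loaded with fluo-8 calcium dye were read kinetically (ex 480/em 530) during compound addition, then stimulated with an EC20 of TRH (10 nM final). Enhancement of the Gq-mediated intracellular calcium response was scored.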
# D1 antagonist – human D1 dopamine receptor antagonism | HEK293 TREx D1 cells, calcium flux, dopamine EC80; stronger effect = lower value | activity change, negative = inhibition, % at 10 µM | 360,000 tested, 3.2% active; in the data active = activity change below about -30%; also: % is scaled to controls: 0 for no effect and ±100 for the full control effect
#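 Calcium flux readout: force-coupled, inducible Hek293 Trex D1 line, cells induced overnight at 30 C with tetracycline, dye-loaded 30–90 min at RT. Antagonism scored against EC80 dopamine challenge given 180 s after compound.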
# D1 potentiator – potentiators of human D1 dopamine receptor. P21728. HEK293 TREx D1 cells, calcium flux, dopamine EC20 potentiation. potentiation, % at 10 µM. 360,000 tested, 0.036% active. AID 504651; in the data active = potentiation above about 30%; also: 0% is about no effect
# TRHR agonist-1 – agonists of human TRH receptor; TRHR cells, calcium flux fluo-8, FDSS agonist mode; activation, % at 2 µM; 360,000 tested, 0.18% active; AID 493084; in the data active = activation above about 30%; also: 0% is about no effect
#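 TRHR-expressing cells loaded with fluo-8 calcium dye; 23 nL library compound pin-transferred, kinetic FDSS fluorescence (Ex 480/Em 530) recorded about 180 s for agonist-induced calcium release, before a 10 nM TRH EC20 addition for potentiator mode.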
# D1 agonist – human D1 receptor agonism; P21728; HEK293 T-REx D1 cells, calcium flux, agonist mode; activation, % at 2 µM; 360,000 tested, 1% active; in the data active = activation above about 30%; also: 0% is about no effect
#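 Agonism was scored from calcium flux recorded over 180 s (1 read/s) after pintool compound addition, following a 10-cycle baseline. Cells were inducible force-coupled HEK293 TREx D1, plated overnight at 30 C and loaded with no-wash calcium dye.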
# TRHR enhancer-2 – human TRH receptor allosteric enhancement confirmation | shares compounds with TRHR enhancer-1 | TRH receptor cell assay, enhancer confirmation qHTS | 970 tested, under 10 active | AID 493076 | activity change, negative = inhibition, % at 46.1 µM;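 also: compound effect scored on response to added TRH at EC20 of 10 nM; 0% is about no effect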
# TRHR agonist-2 – human TRH receptor agonism confirmation. shares compounds with TRHR enhancer-1. 970 tested, 8% active. Potency, µM (top dose mostly 46.1 µM), for the others: top-dose activation, most hits filed as activators. TRHR-expressing cells, agonist activation read-out; also: potency is read from the fitted curve at half-maximal effect; 0% is about no effect; nearly all actives have a fitted effect of over 75% in size
# * marks the source's active call; other numbers are inactive results; ? = inconclusive; · = not tested or not shown. Unless noted, calls follow the shape of the dose curve; as a rule, active = well fitted curve in the direction sought with a large enough effect; inconclusive = small, poorly fitted or top-dose-only effect, or another doubt; inactive = no such curve, though single readings can be large; an effect the other way counts as inactive or inconclusive.
SMILES,TRHR enhancer-1,D1 antagonist,D1 potentiator,TRHR agonist-1,D1 agonist,TRHR enhancer-2,TRHR agonist-2
COc1cccc(NC(=O)C2CCCN(S(=O)(=O)c3cn(C(C)C)cn3)C2)c1 (stereo not drawn),-2,-2,1,-1,0,·,·
COc1ccccc1C/C(N)=N/OC(=O)c1cccs1,47*,2,9,0,0,-2,-1%
CN(C)CCNc1nc(S(=O)(=O)c2ccccc2)c(Cl)s1,2,-5,-4,1,5,·,·
COCCn1c(SCC(=O)N2CC(=O)Nc3ccccc32)nc2ccccc21,7,-8,6,45*,0,-6,-1%
Nn1c(SCc2cccc3ccccc23)nnc1-c1ccco1,50*,-10,-3,-1,1,-1,5%
Cc1nc(N2CCOCC2)nc(OC(C)C)c1[N+](=O)[O-],58*,-2,-10,0,3,1,2%
COc1ccc(CCNC(=O)CCCn2c(=O)c3ccccc3n(Cc3ccccc3C#N)c2=O)cc1OC,-2,9,0,-1,1,·,·
CN(C(=O)c1cccc(NC(=O)c2ccco2)c1)c1ccccc1,1,8,-8,34*,2,0,-1%
COC(=O)c1cccc(NC(=O)CCCN2C(=O)NC3(CCCC3)C2=O)c1,-1,-2,-1,0,0,·,·
Cc1cc(OC(C)C(=O)N(Cc2ccc(N(C)C)cc2)Cc2ccco2)ccc1Cl (stereo not drawn),0,-5,-1,0,1,·,·
CCOC(=O)CSc1nnc(-c2c[nH]c3ccccc23)n1CC,10,-3,·,0,12,·,·
CCn1c(=N)c(C(=O)NC2CCCC2)cc2c(=O)n3cc(C)ccc3nc21,3,6,0,0,2,·,·
CCN1C(=O)/C(=C\N2CCCc3ccccc32)SC1=S,2,-17,-7,-1,2,·,·
Cc1nnc(SCC(=O)N2CCN(S(=O)(=O)c3ccccc3)CC2)s1,-1,-39*,-4,0,1,·,·
CCCCNc1nc2c(-c3cccc(C)c3)nnn2c2ccccc12,-2,-5,2,1,4,·,·
Cc1n[nH]c(C)c1S(=O)(=O)N(CC(=O)NCc1ccccc1Cl)c1ccc(C(C)C)cc1,8,22,3,-1,4,·,·
CC1(c2ccc(Cl)cc2)NC(=O)N(CC(=O)NCCC2=CCCCC2)C1=O (stereo not drawn),81*,12,1,0,4,0,1%
CC(C)c1ccc(N(CC(=O)NCCCN2CCOCC2)S(=O)(=O)c2ccccc2)cc1,48*,12,1,0,6,-2,2%
CCN(C(=O)CSc1nc2ccccc2n1CC(=O)Nc1cccc(C#N)c1)c1ccccc1,-2,-1,-1,1,1,·,·
Cc1ccc(-c2c3c(=O)n(C)c(=O)n(C)c3c3cnc4ccccc4n23)cc1,59*,4,7,0,1,-1,2%
CCN(CC)N=Nc1ccc(S(N)(=O)=O)cc1,58*,-5,-7,0,9,3,3%
CCN(CC)c1ccc(CN2CCC(C(=O)NCc3ccc(C)cc3)CC2)cc1,45*,-7,-3,0,7,9,2%
C=CCc1cc(C=O)cc(OCC)c1OCc1ccc(Cl)cc1,45*,10,2,0,6,-3,1%
CC1CCN(CCCn2c(=S)[nH]c3c(sc4ccccc43)c2=O)CC1,17,7,0,0,0,·,·
COc1cc(/C=C(\C#N)C(=O)NCCc2ccccc2)cc(OC)c1O,12,16,2,56*,73*,7,21µM*
SMILES,TRHR enhancer-1,D1 antagonist,D1 potentiator,TRHR agonist-1,D1 agonist,TRHR enhancer-2,TRHR agonist-2
Cc1ccc(C)c(NC(=O)CCc2ccc(C)o2)c1,-13,-1,-5,0,2,·,·
CCOc1ccccc1N(CC(=O)N1CCOCC1)S(=O)(=O)c1ccc(SC)cc1,-3,20,-1,92*,2,-7,2.1µM*
COc1cccc(N=C2NC(=O)/C(=C/c3cc([N+](=O)[O-])ccc3O)S2)c1,1,34,3,55*,83*,5,?
Cc1cc(C=C2C(=O)c3ccccc3C2=O)c(C)n1-c1ccc(C(=O)O)cc1,49*,9,-2,5,2,-10,?
Cc1ccc(/C=c2/sc3nnc(-c4ccccc4Cl)n3c2=O)o1,12,1,-3,0,1,·,·
Cc1csc(NC(=O)c2sc3nc(-c4cccs4)ccc3c2N)n1,6,-3,-1,51*,73*,4,10µM*
O=C(CC1Nc2ccccc2NC1=O)Nc1cc(Cl)cc(Cl)c1 (stereo not drawn),7,0,3,0,0,·,·
CCC(C)(C)NC(=O)C(c1cccn1C)N(C(=O)Cn1nnc2ccccc21)c1ccc(F)cc1 (stereo not drawn),-17,2,1,29,6,-4,?
COc1ccc(Oc2ccc(N/C=C3\CCCC3=O)cc2)cc1,0,3,-5,0,7,·,·
O=C(/C=C/c1ccnc2ccccc12)c1cccs1,-2,2,6,0,0,·,·
Cc1cc(C)nc(NN2C(=O)/C(=C/c3ccc(O)cc3)SC2=S)n1,7,19,-1,36*,43*,-6,21µM*
CCNC(=S)NNC(=O)c1cc(-c2cccc(OC)c2)nc2ccccc12,-9,-2,-3,-1,2,·,·
CCOC(=O)CN1N=C(c2ccc(Cl)cc2)CCC1=O,41*,-30,-3,0,1,-2,2%
CN(c1ccccc1)c1nc(N)c([N+](=O)[O-])c(NCCO)n1,4,-15,-2,-2,1,·,·
O=C(NN=C1CCCC1)c1sc2ccccc2c1Cl,5,-14,-2,1,0,·,·
COc1cccc(NC(=O)CN(c2ccc(C)cc2)S(=O)(=O)c2c(C)nn(C)c2C)c1,0,16,11,33*,4,-3,7%
CC1=Nc2ccccc2/C1=C/c1sc(=S)n(-c2cccc(C(=O)O)c2)c1O,-6,-5,3,29,49*,2,21µM*
CCOC(=O)c1ccc(NC(=O)CC2C(=O)N(c3ccc(F)cc3)C(=O)N2Cc2cccnc2)cc1 (stereo not drawn),6,12,-1,0,-2,·,·

# Compound activity (PubChem BioAssay)
